Screens from PubChem.
HCMV antiviral – human cytomegalovirus inhibition | hit rate 4.5% among 410,000 | HFF cells, HCMV-luciferase reporter, 72 h; hits give low values | activity change, negative = inhibition, % at 57.5 µM; in the data active means activity change below about -60%; inconclusive means no clear call, values can overlap the other calls; inactive means above about -39%
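Two compound doses tested in HFFs infected with HCMV-luciferase, MOI 1 PFU/cell, 72 h at 37C. Lysate luminescence read with OneGlo; data normalized against buffer-only and 10uM Salinomycin inhibitor controls.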
TbPYK inhibitor – inhibitors of Trypanosoma brucei pyruvate kinase. Potency, µM (highest dose often 76.8 µM), without a hit: at the highest dose activity, negative = inhibition, most hits filed as inhibitors. TbPYK enzyme, Kinase-Glo Plus ATP luminescence, 45 min. hit rate 0.12% among 410,000; further: potency means the concentration at half of the fitted maximal effect; nearly all actives have a fitted effect of over 50% in size
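Enzyme and substrate buffer are dispensed first and compound is pin-transferred. ADP at 130 uM final then starts the reaction, which runs 45 min at room temperature. Detection reagent is added for 10 min before luminescence is imaged.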
RE007 growth inh – less growth of the S. pombe RE007 Vpr strain; S. pombe RE007 Vpr strain, BacTiter-Glo ATP luminescence, 24 h; hit rate 0.21% among 360,000; Potency, µM (titrated, usually from 92.2 µM), inactives show at the highest dose activity change, negative = less growth, actives largely listed as inhibitors; active means well fitted falling curve with a large enough effect; inconclusive means small, poorly fitted or top-dose-only effect; inactive means no such curve, though single readings can be large or run the other way; further: potency means the concentration at half of the fitted maximal effect; nearly all actives have a fitted effect of over 50% in size
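Fission yeast RE007 carrying one integrated HIV-1 vpr copy, seeded at OD 0.01 in PMG+AL medium with 23 nL pinned compound. Grown 24 h at 30 degrees; viability read by BacTiter-Glo luminescence after 5 min.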
Giardia FBPA inh – Giardia lamblia aldolase inhibition. A8B2U2. purified Giardia FBPA. Potency, µM (highest dose often 59.6 µM), without a hit: top-dose activity, negative = inhibition, usual class: inhibitors. hit rate 0.71% among 290,000. AID 2451; further: potency means the concentration at half of the fitted maximal effect; nearly all actives have a fitted effect of over 55% in size
Target sequence (A8B2U2 whole entry, looked up): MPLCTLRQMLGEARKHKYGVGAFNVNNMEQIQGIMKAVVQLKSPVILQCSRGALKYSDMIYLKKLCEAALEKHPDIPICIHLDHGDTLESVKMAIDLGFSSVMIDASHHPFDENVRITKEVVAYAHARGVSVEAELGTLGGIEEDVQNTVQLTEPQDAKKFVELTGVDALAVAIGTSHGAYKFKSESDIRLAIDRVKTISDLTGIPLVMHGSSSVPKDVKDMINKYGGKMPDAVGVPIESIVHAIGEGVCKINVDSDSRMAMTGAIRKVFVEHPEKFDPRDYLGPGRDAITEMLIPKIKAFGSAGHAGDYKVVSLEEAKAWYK
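Giardia FBPA (40 nM reagent) was preincubated 10 min at RT with compound (up to 57.5 uM final), then substrate plus GAPDH/TPI/NAD/arsenate coupling system with diaphorase/resazurin was added; resorufin fluorescence (525/598 nm) was read after 20 min.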
Sm TGR inh – blocks Schistosoma mansoni thioredoxin glutathione reductase. Potency, µM (doses to about 114 µM), without a hit: top-dose activity change, negative = inhibition, hits mostly inhibitors. purified TGR, DTNB reduction, TNB absorbance 405 nm. hit rate 3% among 360,000. AID 485364; further: potency means the concentration at half of the fitted maximal effect; nearly all actives have a fitted effect of over 60% in size
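TGR 20 nM + NADPH 100 uM (dispensed conc.), cpd preinc 15 min RT; start with NADPH (500 uM addition) then DTNB (15 mM addition). Kinetic TNB absorbance, 405 nm filter. Four-parameter Hill fit across titration.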
FMDV antiviral – foot and mouth disease virus antiviral activity; Potency, µM (top dose mostly 57.9 µM), without a hit: at the highest dose activity change, negative = inhibition, actives largely listed as inhibitors; FMDV antiviral cell-based qHTS; hit rate 1.2% among 410,000; calls by dose curve; tested in HEK293T cells; further: read-out not given here; potency means the concentration at half of the fitted maximal effect; nearly all actives have a fitted effect of over 45% in size
* marks the source's active call; other numbers are inactive results; ? = inconclusive; nt = not tested or not shown; + = active, no number; [ ] = remark or other dose. Only some compounds are listed: those with a hit (about 7.7% of all), similar ones and a draw of the others. Unless noted, the call rests on the fitted dose curve; in most records, active means well fitted curve in the direction sought with a large enough effect; inconclusive means small, poorly fitted or top-dose-only effect, or another doubt; inactive means no such curve, though single readings can be large; an effect the other way counts as inactive or inconclusive. On the % scale 0 is the no-effect control and ±100 the full control effect.

SMILES	HCMV antiviral	TbPYK inhibitor	RE007 growth inh	Giardia FBPA inh	Sm TGR inh	FMDV antiviral
N#Cc1ncc(-c2ccc3c(c2)OCCOCCOCCOCCO3)nc1C#N	-73*	-2%	6%	-1%	-15%	40µM*
COc1cccc(C2=CC(c3ccccc3F)n3ncc(C(=O)Nc4ccc(C)cc4)c3N2)c1 (stereo unspecified)	-16	-4%	nt	nt	18%	-13%
NC(N)=Nc1nc2cc([N+](=O)[O-])ccc2o1	-71*	0%	-3%	-2%	-14%	28%
O=C(c1ccc2c(=O)n(-c3ccccc3)c(=O)[nH]c2c1)N1CCCCC1	-66*	-5%	12%	3%	5%	nt
Cc1ccc(CCNC(=O)c2cc3c(=O)oc4ccccc4c3s2)cc1	4	-2%	nt	nt	-2%	-8%
Nc1ccn([C@@H]2O[C@H](CO)[C@@H](O)C2(F)F)c(=O)n1	nt	0%[157 µM]	nt	nt	nt	nt
COc1ccc(N(C(=O)c2ccccc2C)S(=O)(=O)c2ccc(C)cc2)cc1	-20	7%	nt	nt	11%	2%
CSc1cccc(Nc2cc(C(=O)NCCCN(Cc3ccccc3)C(C)C)c3ccccc3n2)c1	-104*	3%	nt	nt	16%	?
Cc1cc2c(cc1S(=O)(=O)NCc1ccccc1Cl)OCC(=O)N2	-1	-7%	nt	nt	1%	64%
COc1ccc(O[C@H]2C=C[C@@H](c3ccccc3)O[C@H]2CO/N=C\C[C@@H]2C=C[C@H](OC(C)=O)[C@H](COC(C)=O)O2)cc1	nt	nt	nt	-2%[12.9 µM]	nt	nt
Cc1ccccc1C(=O)N[C@H](C(=O)N1CCC[C@H]1C(=O)NCc1ccccc1)c1ccccc1	35	nt	nt	nt	nt	nt
COC(=O)c1ccc(C)c(NS(=O)(=O)c2ccc(OC)cc2)c1	-91*	9%	3%	1%	-25%	35%
N#Cc1c(-c2ccco2)cc(-c2ccccn2)nc1N	64	-17%	0%	-15%	10µM*	-11%
COc1cccc(-c2nnc(SCC(=O)N3CCCC3=O)n2-c2ccccc2)c1	0	2%	-7%	2%	0%	nt
COc1ccc(NC(=O)CN2C(=O)CSc3ccc(S(=O)(=O)N(C)C)cc32)cc1OC	23	-8%	nt	nt	16%	-13%
COc1ccccc1-c1noc2nc(N(C)Cc3ccc(F)cc3)ccc12	-9	nt	nt	nt	nt	nt
Cc1scc(CN2CCN(c3ccc(F)cc3)CC2)c1C	-21	-2%	nt	nt	3%	-17%
CCN(CC)c1ccc(/C=C2\C(=O)c3ccc(C(=O)O)cc3C2=O)cc1	-29	25µM*	-20%	-6%	0%	-15%
Cc1cccc2cc(CN(CC3CCCO3)C(=O)C3CC3)c(N(C)C)nc12 (stereo unspecified)	nt	nt	nt	nt	nt	-2%
COC(=O)c1ccccc1NC(=O)CSc1nncn1C	33	2%	3%	1%	-5%	-11%
Cc1cccc(OCC(=O)Nc2c(C(=O)N3CCN(c4ccccc4F)CC3)oc3ccccc23)c1	-15	-8%	nt	nt	1%	52%
Cn1cc(C(=O)N/N=C/c2ccc([N+](=O)[O-])cc2)c2ccccc21	-16	1%	0%	2%	-1%	7%
CN(C)/C(CN1CCN(C=O)CC1)=C1\N=C(c2ccccc2)OC1=O	-61*	-4%	1%	4%	9%	-6%
O=C(Nc1ccc(Cl)cc1)N[C@H]1CC[C@@]23CCCN2C(=O)CCC[C@H]3C1Cc1ccccc1 (stereo partly specified)	16	nt	nt	nt	nt	nt
COc1ccccc1Nc1nc(N)nc(CN2CCCCCC2)n1	34	-4%	2%	-13%	32µM*	11%
SMILES	HCMV antiviral	TbPYK inhibitor	RE007 growth inh	Giardia FBPA inh	Sm TGR inh	FMDV antiviral
CNC(=O)COC(=O)c1ccc(NC(=O)CC#N)cc1	-101*	1%	16%	5%	-24%	7%
CCOC(=O)C1=C(C)NC(C)=C(C(=O)OC)[C@@H]1c1cccc(Cl)c1Cl	nt	nt	nt	1%[21.7 µM]	nt	nt
O=C(Nc1cccc2cccnc12)c1csc([C@@H]2O[C@H](CO)[C@H](O)[C@H](O)[C@H]2O)n1	-99*	0%	9%	nt	nt	-12%
COc1cc(C(=O)Nc2ccc3oc(-c4cccnc4)nc3c2)cc(OC)c1OC	11	4%	-2%	10%	8%	?
O=C1CN(C(=O)COC(=O)CNC(=O)c2ccc(Br)o2)c2ccccc2N1	25	3%	1%	-1%	-11%	-5%
COc1ccc(CCNC(=O)CN(c2ccccc2)S(=O)(=O)N(C)C)cc1OC	7	0%	nt	nt	3%	5%
COc1ccc(NC(=O)c2oc3ccc(S(=O)(=O)N4CCCCC4)cc3c2C)cc1Cl	-1	-2%	nt	nt	-1%	?
Cc1[nH]c2c(ccc3cccnc32)c1C	-10	2%	-14%	-14%	-17%	15%
CCN(CC)C(=O)Cn1cc(/C=C2\C(=O)NC(=O)N(c3ccccc3F)C2=O)c2ccccc21	195	-4%	-11%	26%	?	25µM*
CN(C)S(=O)(=O)Oc1ccc(C(=O)Nc2cccc(C(F)(F)F)c2)cc1	-76*	-10%	-6%	-19%	?	14µM*
CC(=O)c1c(C)[nH]c(C(=O)COc2cc(C)cc(C)c2)c1C	-62*	-6%	-5%	-18%	-14%	-14%
O=C(O)CCSc1ccccn1	-28	-15%	-17%	1%	22%	-8%
O=C(CCN1CCOCC1)c1ccc(N2CCCCC2)cc1	-13	-8%	?	nt	14µM*	3%
CC(C(=O)Nc1ccc([N+](=O)[O-])cc1)N1CCN(C/C=C/c2ccccc2)CC1 (stereo unspecified)	?	0%	9%	9%	-3%	28µM*
COc1ccc2c(c1)CC(NC(=O)Nc1cc(Cl)ccc1OC)CO2 (stereo unspecified)	-30	2%	nt	nt	-2%	?
Cc1ccc([N+](=O)[O-])c2cccnc12	-4	5%	0%	-1%	-35%	-6%
OC1(c2cccnc2)CCN(Cc2ccc3c(c2)CN(Cc2cccc4nccnc24)CCO3)CC1	nt	nt	nt	nt	nt	0%
O=C(Nc1ccc(Cl)cc1)c1ccc(-n2cccn2)c([N+](=O)[O-])c1	5	1%	1%	-12%	0%	-21%
Cc1ccc(C(=O)c2c(C)oc3c2C(=O)C(=O)c2ccccc2-3)cc1	nt	6%	25µM*	0.63µM*	?	?
c1ccc(-c2nc3ccccc3nc2-c2nc3ccccc3[nH]2)cc1	5	nt	nt	nt	nt	nt
COC(=O)C1=C(C)NC(=S)NC1c1ccc(-c2cc(Cl)ccc2Cl)o1 (stereo unspecified)	-13	-18%	4%	-6%	13µM*	-27%
Cn1c(=O)c2c(nc3n2CC(O)CN3c2ccc(O)cc2)n(C)c1=O (stereo unspecified)	1	6%	17%	3%	20µM*	20%
